Screening results as filed in PubChem BioAssay.
APE1 inh = qHTS Assay for Inhibitors of the Human Apurinic/apyrimidinic Endonuclease 1 (APE1); DNA repair nuclease/redox regulator APEX1 (Homo sapiens), P27695; recombinant APE1, TAMRA/BHQ-2 abasic DNA cleavage fluorescence; Potency, µM (titrated, usually from 65.8 µM), actives largely listed as inhibitors; 350,000 tested, 0.35% active; AID 2517, 2012; further: nearly all actives have a fitted effect of over 55% in size
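APE1 at 0.75 nM preincubated 15 min at room temperature with compound. Reaction then started with 50 nM double-stranded THF-abasic substrate labelled with TAMRA/BHQ-2, and 525/598 nm fluorescence read kinetically. Activity taken as third-minus-first read difference, normalized to DMSO and NSC13755 controls.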
RECQ1 helicase = qHTS Assay for Inhibitors of RecQ-Like Dna Helicase 1 (RECQ1) | ATP-dependent DNA helicase Q1 (Homo sapiens), P46063 | 240,000 tested, 0.54% active | RECQ1 DNA unwinding, red fluorescence kinetic read | Potency, µM (series often up to 57.3 µM), usual class: inhibitors; further: nearly all actives have a fitted effect of over 30% in size
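RECQ1T1 50 nM; forked duplex (20 bp + 30-nt ss tails) 200 nM, ATP 2 mM final; pH 8.0, 2 mM MgCl2, 2.5 ug/ml poly(dI-dC); 15 min compound preincubation; discontinuous kinetic read over 2 h at RT.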
RGS12 GoLoco inh = qHTS Assay for Inhibitors of RGS12 GoLoco Motif Activity (Red Fluorophore); Potency, µM (series often up to 61.6 µM), usual class: inhibitors; Guanine nucleotide-binding protein G(i) subunit alpha-1 (Homo sapiens), P63096; AID 880, 2007; Gai1:RGS12 GoLoco peptide FP, rhodamine, 10 min; 230,000 tested, 0.44% active; active means well fitted inhibition curve with a large enough effect, not every such curve was filed as active; inactive means no such curve, though single readings can be large or run the other way; further: nearly all actives have a fitted effect of over 30% in size
TRb SRC2 PPI = qHTS for Inhibitors of the Interaction of Thyroid Hormone Receptor and Steroid Receptor Coregulator 2; TRbeta-SRC2 peptide binding, fluorescence polarization; receptor liganded with 1 µM T3; Potency, µM (highest dose often 106 µM), usual class: inhibitors; 280,000 tested, 0.065% active; Thyroid hormone receptor beta (Homo sapiens), P10828; further: nearly all actives have a fitted effect of over 50% in size
Target sequence (P10828 whole entry, looked up): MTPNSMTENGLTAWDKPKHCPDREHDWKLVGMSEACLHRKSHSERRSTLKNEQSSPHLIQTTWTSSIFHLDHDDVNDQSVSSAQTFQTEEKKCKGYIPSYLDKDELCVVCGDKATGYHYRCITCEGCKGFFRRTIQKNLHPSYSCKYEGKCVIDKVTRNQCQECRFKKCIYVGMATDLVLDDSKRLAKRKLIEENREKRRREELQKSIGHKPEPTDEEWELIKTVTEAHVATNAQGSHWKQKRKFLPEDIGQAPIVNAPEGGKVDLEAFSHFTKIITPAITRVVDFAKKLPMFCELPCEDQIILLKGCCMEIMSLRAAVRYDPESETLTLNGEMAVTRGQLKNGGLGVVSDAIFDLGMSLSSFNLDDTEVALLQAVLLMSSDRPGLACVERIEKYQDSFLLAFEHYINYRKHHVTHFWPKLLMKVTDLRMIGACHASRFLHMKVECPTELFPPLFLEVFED
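Read-out is fluorescence polarization (555 nm excitation, 632 nm emission) of a Texas Red SRC2 coactivator peptide; loss of signal reflects blocked binding to human TRb ligand-binding domain in the presence of 1 uM T3.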
TR SRC2 fluor cs = Total Fluorescence Counterscreen for Inhibitors of the Interaction of Thyroid Hormone Receptor and Steroid Receptor Coregulator 2; Potency, µM (highest dose often 106 µM); AID 1479, 2009; TRb/SRC2 Texas Red total fluorescence interference; 280,000 tested, 0.29% active; active means well fitted curve in either direction with a large enough effect; inconclusive means small, poorly fitted or top-dose-only effect
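Flags fluorescent or light-absorbing compounds by total fluorescence, S + 2P, at 555 nm excitation and 632 nm emission. Mixture: 20 nM Texas Red SRC2 peptide, 0.6 uM human TRb LBD, 1 uM T3, 5% DMSO; compound exposure 5 h at ambient temperature.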
BLM helicase inh = qHTS Assay for Inhibitors of Bloom's syndrome helicase (BLM); RecQ-like DNA helicase BLM (Homo sapiens), P54132; recombinant BLM DNA unwinding, fluorescence dequenching; 350,000 tested, 0.2% active; Potency, µM (highest dose often 56.1 µM), actives largely listed as inhibitors; AID 2528, 2010; further: nearly all actives have a fitted effect of over 35% in size
A number is an active result; 0 = inactive; ? = inconclusive; - = no result shown; ! = not active in a repeat; [ ] = another dose, or the depositor's remark. Hits are enriched below; roughly 0.9% of the tested compounds scored in any of these assays. Unless noted, the call rests on the fitted dose curve; in most records, active means well fitted curve in the direction sought with a large enough effect; inconclusive means small, poorly fitted or top-dose-only effect, or another doubt; inactive means no such curve, though single readings can be large; an effect the other way counts as inactive or inconclusive.

SMILES | APE1 inh | RECQ1 helicase | RGS12 GoLoco inh | TRb SRC2 PPI | TR SRC2 fluor cs | BLM helicase inh
Cc1ccc(NC(=O)CN(C)C(=O)c2cc(-c3ccco3)nc3ccccc23)cc1 | 5.32µM | - | - | - | - | -
CCN(CC)c1ccc(NC(=O)COCc2cc(-c3ccc4c(c3)OCO4)on2)c(C)c1 | - | - | - | 0 | 0 | 0
O=C[C@@H]1CCCN1C(=O)[C@@H]1CCCN1C(=O)OCc1ccccc1 | 0 | 0 | 0 | 0 | 0 | -
COc1ccccc1N1CCN(c2ccc(-c3ccccc3)nn2)CC1 | 0 | 0 | 12.6µM | 0 | 0 | 0
COc1cc(OC)c(NC(=O)C2CCCN(c3ncnc4c3nc3n4CCCCC3)C2)cc1Cl (stereo unspecified) | - | - | - | 0 | 17.8µM[quencher] | 0
O=C(Nc1ccc2nc(-c3cccs3)[nH]c2c1)c1cccs1 | 0 | 0 | 0 | 0 | 0 | 0
CC[n+]1ccc(C[n+]2ccccc2)c2ccccc21 | 0 | 0 | 17.8µM | 0 | 0 | 0
O=C1C=C(N2CCOCC2)c2ccccc2C1=O | 0 | - | - | - | - | 8.91µM
CN(CC(=O)Nc1ccc(F)cc1)C(=O)c1cc(-c2ccco2)nc2ccccc12 | 0 | - | - | - | - | -
COc1ccc(Cl)c(Cn2cnc3c(cnn3C(C)(C)C)c2=O)c1F | 0 | - | - | - | - | -
CC(COCC(C)OC(=O)c1ccccc1)OC(=O)c1ccccc1 (stereo unspecified) | - | - | - | 0 | 0 | -
C=CCN1C(=O)CSC1=Nc1ccc(C(=O)O)cc1 | 0 | - | - | - | - | 0
COC(=O)C/C=C1\c2ccc3c(c2[C@@H](OC)[C@@H]1C)OCO3 | 0 | 0 | 0 | 0 | 0 | 0
CCN(c1ccccc1)c1nnc(NC(=O)Nc2ccc(Br)cc2)s1 | - | - | - | 0 | 0 | 0
Cc1c(N=NC2=C(O)CCCC2=O)c(=O)n(-c2ccccc2)n1C | 0 | 0 | 17.8µM | 0 | 0 | 0
CN(C)S(=O)(=O)c1cccc(-n2sc3ccccc3c2=O)c1 | 0 | 0 | 14.1µM | 0 | 0 | 0
CCOc1ccc(CNC(=O)c2ccc3c(c2)sc2nc(-c4ccc(OC)cc4)cn23)cc1 | - | - | - | 0 | 40µM[quencher] | 0
CCn1cc(S(=O)(=O)c2ccccc2)c(=O)c2cc(F)c(N3CCN(c4ccccc4)CC3)cc21 | - | - | - | ? | 56µM[quencher] | 0
CC[N+](CC)(CC)CCOc1cccc(OCC[N+](CC)(CC)CC)c1OCC[N+](CC)(CC)CC | 0 | 0 | 10µM | 0 | 0 | 0
O=C(O)C1OC(Oc2c(-c3ccc(O)c(O)c3)oc3cc(O)cc(O)c3c2=O)C(O)C(O)C1O (stereo unspecified) | 7.1µM | 0 | 0 | 0 | 0 | 0
Nn1cnc2c([nH]c3ccccc32)c1=O | 0 | 0 | 0 | 0 | 1122µM[quencher] | 0
Cc1cc(Cn2cnc3c(cnn3C(C)(C)C)c2=O)ccc1F | 0 | - | - | - | - | -
CCn1cc(S(=O)(=O)c2ccccc2)c(=O)c2cc(F)c(N3CCCC3)cc21 | - | - | - | 0 | 0 | 0
Cc1cc(Nc2cc(Cl)ccc2C)n2nc(-c3ccccc3)nc2n1 | - | - | - | 0 | 0 | 0
CCCCN(CCO)CCCC | 0 | 0 | 16µM | 0 | 0 | -
SMILES | APE1 inh | RECQ1 helicase | RGS12 GoLoco inh | TRb SRC2 PPI | TR SRC2 fluor cs | BLM helicase inh
CCCCCCCCCCCCCC(=O)OC | - | - | - | 0 | 0 | -
COc1cc(CCC(=O)NCc2ccc3c(c2)CCN3C(=O)c2ccc(F)cc2)cc(OC)c1OC | - | - | - | 0 | 0 | 0
Cc1ccc(-n2sc3ccccc3c2=O)cc1S(=O)(=O)N1CCCCC1 | 0 | 0 | 28.2µM | 0 | 0 | 0
Nc1ncnc2c1c(I)cn2C1OC(CO)C(O)C1O (stereo unspecified) | 0 | ? | 25µM! | 0 | 0 | 0
Cc1ccc(C)c(Cn2nnc(C(=O)Nc3ccc4c(c3)OCCO4)c2N)c1 | 0 | - | - | - | - | -
COc1ccc(NC(=O)COC(=O)Cc2ccc(-c3ccccc3)cc2)c(OC)c1 | 0 | 0 | 0 | 0 | 0 | 0
